Screens from PubChem BioAssay.
Hits are enriched below; roughly 11% of the tested compounds scored in any of these assays.
Pf growth 96h = inhibits malaria parasite growth, 96 h; actives 6.9% (n = 320,000); AID 504834; P. falciparum luciferase reporter growth, 96 h; Potency, µM (highest dose often 28.7 µM), without a hit: at the top dose activity change, negative = inhibition, hits mostly inhibitors; note: % is set by controls: 0 for no effect and ±100 for the full control effect
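P. falciparum expressing integrated firefly luciferase, in erythrocytes at 2% hematocrit, 0.05% parasitemia, incubated with compounds 96 h at 37 C, 5% CO2. Growth inhibition read as loss of luminescence; two-generation exposure targets delayed-death apicoplast inhibitors.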
Vaccinia mCherry = vaccinia inhibition (mCherry reporter). AID 720579. Vaccinia virus mCherry reporter infection, fluorescence. Potency, µM (doses to about 36.5 µM), without a hit: top-dose activity change, negative = inhibition, hits mostly inhibitors. actives 0.63% (n = 310,000); calls by dose curve; tested in A549 cells; note: % is set by controls: 0 for no effect and ±100 for the full control effect; nearly all actives have a fitted effect of over 35% in size
VACV Venus inh = vaccinia inhibition (Venus reporter) | Vaccinia virus Venus reporter expression, fluorescence | actives 0.46% (n = 330,000) | Potency, µM (highest dose often 36.5 µM), for the others: top-dose activity change, negative = inhibition, actives largely listed as inhibitors; calls by dose curve; tested in A549 cells; note: % is set by controls: 0 for no effect and ±100 for the full control effect; nearly all actives have a fitted effect of over 30% in size
HCV inhibitor = inhibitors of hepatitis C virus infection | Huh7.5.1 HCVcc-Cre infection, luciferase reporter, 44 h | Potency, µM (doses to about 41.8 µM), for inactives: at the highest dose activity change, negative = inhibition, hits mostly inhibitors | actives 3.4% (n = 340,000); note: % is set by controls: 0 for no effect and ±100 for the full control effect
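Whole-lifecycle infectious HCVcc-Cre system; cells 1,000/well, compound then virus (~0.5 moi) added 4 h after plating, 44 h culture. Luciferase read 15 sec following 15 min substrate incubation, room temp.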
Pf growth 48h = inhibits P. falciparum growth in the first generation, 48 h; P. falciparum luciferase growth in erythrocytes, 48 h; Potency, µM (top dose mostly 28.7 µM), for inactives: at the highest dose activity change, negative = inhibition, most hits filed as inhibitors; actives 5.9% (n = 310,000); AID 504832; note: % is set by controls: 0 for no effect and ±100 for the full control effect
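Luciferase-expressing parasites in RBCs, 2% Hct / 0.1% parasitemia final; RPMI 1640 + 0.5% Albumax; 37 C, 5% CO2, one generation; luminescence read-out, lower signal = inhibition.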
NS1 function inh = inhibitors of influenza NS1 protein function. Potency, µM (titrated, usually from 46.1 µM), without a hit: top-dose activity, positive = more growth. actives 0.4% (n = 270,000). AID 2326; calls by dose curve; note: actives are rising curves; nearly all actives have a fitted effect of over 50% in size
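OD600 was taken as the measure of yeast growth restored by compound in an NS1-expressing S. cerevisiae strain. Cells had been washed out of glucose medium and diluted 1:100 into galactose -URA medium, pH 6.0.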
The depositor's hits bear a star; i = inactive; ? = inconclusive; / = no result shown; [ ] = another dose, or the depositor's remark. Unless noted, calls come from the whole dose curve; as a rule, active = well fitted inhibition curve with a large enough effect; inconclusive = small, poorly fitted or top-dose-only effect, or another doubt; inactive = no such curve, though single readings can be large or run the other way. Potency is the fitted concentration of half-maximal effect.

SMILES	Pf growth 96h	Vaccinia mCherry	VACV Venus inh	HCV inhibitor	Pf growth 48h	NS1 function inh
CCC(C)[C@H](NC(=O)[C@H](Cc1ccccc1)n1c(=O)[nH]c2ccccc2c1=O)C(=O)NCC1CCC(C(=O)O)CC1 (stereo partly drawn)	13.1µM*	7.2%	4.8%	18.3%	-16.5%	4.9%
CCOC(=O)c1[nH]c2ccc(OC)cc2c1NC(=S)N1CCN(c2cccc(C)c2C)CC1	-27.3%	?	?	10µM*	?	-10.6%
O=c1c2ccccc2sn1-c1ccc(S(=O)(=O)N2CCCCC2)cc1	/	-4.0%	27.7%	-21.6%	/	-10.0%
CCn1c(=O)c(C(=O)NNS(=O)(=O)c2ccc(C)cc2)c(O)c2ccccc21	34.2%	-13.5%	-5.2%	5.7%	1.7%	3.9%
COc1ccc(Nc2nc(N3CCOCC3)nc(N3CCOCC3)n2)cc1Cl	8.3%	-22.2%	-4.2%	10µM*	-27.8%	9.1%
Cc1ccc(C(=O)NCCc2c[nH]c3ccccc23)c(C)c1	234.7%	-23.4%	-0.8%	?	108.3%	-6.3%
CC(=O)c1sc(-c2ccc(Cl)cc2)nc1C	110.8%	i	-13.9%	8.1%	41.1%	-5.4%
O=C(Nc1ccc(Oc2ccccc2)cc1)C1CCN(c2c3c(nc4ncnn24)CCC3)CC1	26.7%	/	/	25.1µM*	?	20.5%
COc1ccccc1NC(=O)c1ccc2c(O)c(S(=O)(=O)c3ccccc3)c(=O)[nH]c2c1	11.7µM*	-13.3%[7.34 µM]	10.7%[7.34 µM]	3.0%	26.0%	12.2%
COc1ccc(C2CC(=O)C3=C(C2)NC(C)=C(C#N)C3c2ccc(N(C)C)cc2)cc1 (stereo not drawn)	10.2%	/	1.4%	12.6%	6.57µM*	?
CC(C)(C)c1ccc(C(=O)N2CCCCCC2=O)cc1	6.4%	-9.6%	-29.6%	-16.7%	5.22µM*	0.2%
CCOc1ccc(NC(=O)CN(C)C(=O)c2cc3c(s2)CCCCC3)cc1OCC	3.3%	-3.1%	-27.1%	?	8.6%	/
CC1(Cc2ccc3c(c2)OCO3)C(=O)Nc2c(Cl)ccc(Cl)c21 (stereo not drawn)	/	-8.2%	-12.5%	/	/	/
O=C(CNC(=O)c1ccccc1)NCC(c1ccco1)N1CCCC1 (stereo not drawn)	/	/	/	1.9%	/	/
S=C(NCC1COc2ccccc2O1)Nc1ccccc1 (stereo not drawn)	?	i	-11.8%	4.5%	0.7%	-5.2%
Cc1ccc(C2(C)NC(=O)N(CC(=O)N3CCN(S(=O)(=O)c4cccc(F)c4)CC3)C2=O)cc1 (stereo not drawn)	11.7µM*	-13.4%	-15.0%	-4.7%	-18.7%	-3.7%
O=C(COC(=O)/C=C/c1cn(-c2ccccc2)nc1-c1ccc2c(c1)OCCO2)NC1CCS(=O)(=O)C1 (stereo not drawn)	?	/	/	?	?	-8.2%
O=C(Nc1ccc2c(c1)CCC2)C1CCN(c2c3c(nc4ncnn24)CCC3)CC1	-8.6%	/	/	4.47µM*	11.7µM*	?
O=C(CCN1CCOCC1)Nc1cc(C(=O)Nc2ccc(Cl)cc2)ccc1N1CC2CC(C1)c1cccc(=O)n1C2 (stereo not drawn)	?	i	-9.6%	?	11.7µM*	-19.2%
Cc1cccc(N2C(=O)CN=C2Nc2nc(C)cc(C)n2)c1	/	i	-1.3%	8.7%	-4.6%	0.0%
CC1(c2ccc(Cl)cc2)NC(=O)N(CC(=O)N2CCCC2)C1=O (stereo not drawn)	0.0%	/	/	15.8µM*	-4.7%	?
Cc1ccc(C2CC(c3ccccc3OC(F)F)Nc3ncnn32)cc1 (stereo not drawn)	/	-7.3%	-14.1%	1.8%	11.7µM*	3.5%
O=C(COC(=O)c1ccc(Cl)cc1[N+](=O)[O-])NCc1ccco1	/	/	/	5.5%	/	/
O=C(NCC(O)c1ccccc1)c1cccc(S(=O)(=O)N2CCOCC2)c1 (stereo not drawn)	/	/	-7.9%	?	10.7%	-2.7%
C=C1C(=O)[C@@]23[C@H](O)C[C@@H]4C(C)(C)CC[C@H](O)[C@]4(C)[C@@H]2C[C@H](O)[C@@H]1[C@H]3O	4.15µM*	?	4.47µM*	2.2%	9.28µM*	4.4%
SMILES	Pf growth 96h	Vaccinia mCherry	VACV Venus inh	HCV inhibitor	Pf growth 48h	NS1 function inh
CC(C)(C)NC(=O)[C@@H]1C[C@@H]2CCCC[C@@H]2CN1C[C@@H](O)[C@H](Cc1ccccc1)NC(=O)[C@H](CC(N)=O)NC(=O)c1ccc2ccccc2n1	15.1µM*	-12.1%	?	?	?	-17.3%
COc1ccccc1NC(=S)Nc1ccccc1F	38.1%	/	-13.8%	-13.2%	16.0%	13.7%
O=C(NCCc1ccccc1)c1ccc2c(c1)N(Cc1ccc(Cl)cc1)C(=O)CS2	/	-20.3%	-19.1%	/	/	/
CCN(Cc1cc2cc(OC)ccc2[nH]c1=O)C(=O)c1ccncc1	9.28µM*	/	/	14.0%	8.9%	-3.0%
CCOC(=O)C1=C(C)c2ccccc2OC1(C(=O)OCC)c1ccccc1 (stereo not drawn)	/	i	0.0%	?	/	/
CCCC[n+]1c(C)sc2cc(OC)ccc21	24.5%	i	-9.8%	5.9%	-1.1%	7.8%
COc1cc2nc(NCCCN3CCN(C)CC3)n3nc(-c4ccccc4)nc3c2cc1OC	/	-7.8%	?	?	/	-2.9%
O=C(Cc1cccs1)Nc1cc(S(=O)(=O)N2CCCCC2)ccc1Cl	?	/	/	-14.6%	?	/
Cc1cc(C)nc(N2CCC(CNC(=O)CCc3ccccc3)CC2)n1	10.4µM*	-20.7%	-18.2%	-0.8%	?	-13.7%
CC1CCCC(C)N1C(=O)CSc1nnc(COc2ccccc2)n1-c1ccccc1 (stereo not drawn)	14.7µM*	-18.9%	-24.3%	7.4%	/	-1.9%
C/C(=N\NC(=O)c1sccc1C)c1ccncc1	7.38µM*	-16.8%	-22.6%	4.6%	98.3%	-12.7%
CC(Oc1cccc(Cl)c1)C(=O)Nc1ccc(N2CCOCC2)cc1N1CCOCC1 (stereo not drawn)	?	-26.5%	-1.0%	0.2%	6.57µM*	/
CCNC(=S)NNC(=O)c1cc(-c2cccnc2)nc2ccccc12	21.4%	-9.8%	-18.2%	0.0%	4.1%	/
O=C(CCS(=O)(=O)c1ccc(Cl)cc1)Nc1nnc(-c2ccco2)o1	-15.0%	10µM*	?	?	-16.1%	/
CN(CCC#N)C(=O)COC(=O)c1c2c(nc3ccccc13)/C(=C\c1ccco1)CC2	/	?	-21.3%	12.6µM*	/	/
O=C(OCCN1C(=O)c2ccccc2C1=O)c1ccc(S(=O)(=O)N2CCCCCC2)cc1	3.0%[5.75 µM]	/	/	13.9%	-10.6%	-2.3%
Cn1c(CNC(=O)c2ccccc2F)nnc1SCC(=O)NCc1ccccc1	?	/	/	-7.8%	9.5%	-0.6%
NC(=O)c1ccc(N2CCN(c3ccc(O)cc3)CC2)c([N+](=O)[O-])c1	1.65µM*	?	-20.4%	?	?	3.3%
O=C(COc1ccc(Cl)cc1Cl)N(C1CCCCC1)C1CCS(=O)(=O)C1 (stereo not drawn)	10.4µM*	-8.5%	-25.3%	-5.9%	?	/
Nc1c(C(=O)OCc2ccccc2)c2nc3ccccc3nc2n1Cc1cccs1	14.7µM*	/	/	?	/	8.7%
Cc1cccc(C(=O)NC(NCCc2ccccc2)C(Cl)(Cl)Cl)c1 (stereo not drawn)	3.7µM*	-10.6%	-11.2%	-20.8%	?	?
